The entries come from a sample that favours hits as a whole.
KDM5B inhibitor: blocks human KDM5B histone demethylase activity; Q9UGL1; KDM5B demethylase, FDH-coupled NADH fluorescence (FDH is formaldehyde dehydrogenase); Potency, µM (top dose mostly 57.7 µM), hits mostly inhibitors; 220,000 compounds, 2.6% hits; AID 1347165; active = well fitted inhibition curve with a large enough effect; note: 0% is about no effect; nearly all actives have a fitted effect of over 70% in size
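Compound dilutions met 200 nM (final) KDM5BΔAP for 10 min at room temperature before substrate addition. The substrate mix held 12.5 µM H3K4me3 with cofactors 25 µM α-ketoglutarate and 50 µM Fe²⁺. NADH signal gain over 30 min defined activity.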
* marks the source's active call; other numbers are inactive results; i = inactive. Potency is the fitted concentration of half-maximal effect.

SMILES | KDM5B inhibitor
Cc1cn2nc(C(=O)NCc3ccc(F)cc3F)cc2c(N(C)Cc2ccccc2)n1 | i
COc1cccc(CN2CCCCCCNC(=O)CC2)c1 | i
CCOC(=O)c1ccc(NC(=S)N(CCO)Cc2ccccc2)cc1 | i
Cc1ccccc1-c1[nH]nc2ncc(-c3ccnn3C)nc12 | 35.5µM*
CCn1cnnc1-c1nn(C)c2c1CN(C(=O)CCC1CCCC1)CC2 | 22.4µM*
Cc1ccc(C2Cn3nnc(-c4noc(-c5ccccc5)n4)c3CO2)cc1 (configuration not stated) | i
CC(=O)OCc1cc(=O)n2nc(C3CCCCC3)sc2n1 | i
COc1ccc(-c2cc(N3CCC(NC(=O)c4ccccc4C)C3)n[nH]2)cc1 (configuration not stated) | i
O=C(NCCn1cc(-c2cncnc2)nn1)c1ccc(F)cc1 | i
Cn1c(=O)c2c(ncn2Cc2ccc(F)cc2)n(C)c1=O | i
CN(C)C(=O)N1CCc2nc(-c3ccc(Cl)cc3)nc(-c3ccccc3)c2C1 | i
COCCn1cnc2ccc(OCc3ccc(Cl)cc3)nc2c1=O | i
CCCNC(=O)Nc1ccccc1CC(N)=O | i
Cc1ccc(OCC(=O)Nc2cc(-c3nc4ccccc4o3)ccc2C)cc1 | i
COc1ccc(N2CCN(C(=O)c3noc(-c4ccc(C)cc4)n3)CC2)cc1 | i
CC1CCN(CC(=O)NCCc2c[nH]c3ccccc23)CC1 | i
C=CCn1cc2c3c(cccc31)[C@H](CC(C)C)N[C@H](C(=O)N1CCN(C)CC1)C2 | 22.4µM*
COc1ccccc1CNC(=O)c1sc(NC2CCCC2)nc1C | i
COc1ccc(C(=O)N2CCc3ccc(C(=O)NCC(C)C)cc32)cc1 | i
Cn1c(C=O)ccc1-c1ccc(F)cc1 | i
O=C(Nc1ccc(Cl)nc1)c1c[nH]c2cccnc12 | i
Cc1cc(C(=O)NCc2ccc(F)cc2)n(-c2ccccc2)n1 | i
Cc1noc(-c2ccn3c(CNC(=O)c4ccccc4Cl)nnc3c2)n1 | 28.2µM*
O=C(NCCNS(=O)(=O)c1cccs1)c1cc2ccccc2[nH]1 | i
COC(=O)c1ccc(COc2ccc3c(=O)c(Oc4cccc(C)c4)c(C(F)(F)F)oc3c2)cc1 | i
CCOc1ccc(N(Cc2cc3ccccc3[nH]c2=O)C(=O)C(C)(C)C)cc1 | i
CC(C)CCN1CCOc2cc(C(=O)NCc3ccccc3)ccc2C1 | i
Cc1cc(CNC(=O)[C@@H]2CCC[C@@H](NC(=O)c3ccccc3)CN(C)C(=O)C2)no1 | i
COc1cccc(NC(=O)C2(C)CCc3cnc(N4CCOCC4)nc32)c1 (configuration not stated) | 28.2µM*
O=C1c2cc(N3CCOCC3)nc(-c3ccccc3F)c2CN1CC1CC1 | 39.8µM*

From PubChem BioAssay
